Compound activity as filed in PubChem.
bovine MsrA act: activators of bovine methionine sulfoxide reductase A; purified bovine MsrA, absorbance read-out; activation, % at 10.6 µM; hit rate 0.3% among 360,000; AID 602163; in the data active = activation above about 7.5%;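 also: 0% = vehicle and 100% = reference activator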
SUMO Mot1 rescue: inhibitors of SUMOylation pathway: yeast Mot1-301 growth rescue; AID 2716; hit rate 1% among 320,000; S. cerevisiae Mot1-301 growth rescue, ATP luminescence, 38.5C; percent above DMSO median, 100 means doubled; growth rescue, % at 18.8 µM;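 active = every valid replicate shows activation above 250% relative to neutral control wells; inactive = the rest, any valid replicate at or below 250%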;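 also: OY570 slx delta 5 strain wells were the positive control but not used for scaling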
PKA-R1A activ: activates the PKA-R1A holoenzyme complex. P00514+P68181. PKA-R1A dissociation, Cy5-IP20 fluorescence polarization; scaled: DMSO 0%, 113 µM cGMP 100%. activation, % at 11.4 µM. hit rate 0.083% among 340,000. AID 504707;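 active = percent activation above the mean of all tested compounds plus 3 SD, cut at about 19% in these data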;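 also: higher means more PKAc released from R1A so a rise in polarization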
MsrA inh: bovine MsrA inhibition; purified bovine MsrA, absorbance read-out; inhibition, % at 15.5 µM; hit rate 0.75% among 360,000; AID 651718; in the data active = inhibition above about 4.5%;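 also: 0% = vehicle wells with enzyme and 100% = reference inhibitor wells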
PKA-R2B activ: activates the human PKA-R2B holoenzyme complex; P22694+P31323; hit rate 0.079% among 340,000; PKA-R2B holoenzyme dissociation, Cy5-IP20 fluorescence polarization; R2B truncated from residue 108, S112A mutant; 0% DMSO only, 100% 113 µM cGMP; activation, % at 11.4 µM;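 active = activation above a cutoff set at the mean over all compounds plus 3 SD, cut at about 18% in these data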;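 also: higher means more holoenzyme dissociation and a rise in polarization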
Target sequence (P31323 whole entry, looked up, other chains not shown, the tested form may be a part): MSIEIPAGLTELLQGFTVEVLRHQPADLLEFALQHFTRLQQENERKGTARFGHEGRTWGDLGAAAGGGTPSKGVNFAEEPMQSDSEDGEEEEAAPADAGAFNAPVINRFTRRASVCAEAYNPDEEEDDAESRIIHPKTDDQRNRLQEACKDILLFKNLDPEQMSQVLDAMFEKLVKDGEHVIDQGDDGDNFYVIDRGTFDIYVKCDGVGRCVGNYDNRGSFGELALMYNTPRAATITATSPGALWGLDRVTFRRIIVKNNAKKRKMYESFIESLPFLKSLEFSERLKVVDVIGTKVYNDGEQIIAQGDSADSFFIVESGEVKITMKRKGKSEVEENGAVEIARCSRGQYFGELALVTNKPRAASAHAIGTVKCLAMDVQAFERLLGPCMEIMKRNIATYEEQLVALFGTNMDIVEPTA
Mot1 SUMO dose: yeast SUMO pathway inhibition in dose response; S. cerevisiae Mot1-301 galactose growth, ATP luminescence, 24 h; -100 = growth of slx-deleted rescue strain; shares compounds with SUMO Mot1 rescue; 2,300 tested, under 10 active; growth activity, percent, % at 42 µM;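 active = Signal drops as the depositor expects, and the fitted half-maximal dose is no more than ten times the top valid tested dose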;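 also: more negative values mean stronger growth rescue toward the control strain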
An asterisk follows results filed as active; / = no result shown; + = active, no number; [ ] = dose if it differs, or a comment. This is a sample that favours compounds with a hit; in the whole collection about 2% have one here.

SMILES | bovine MsrA act | SUMO Mot1 rescue | PKA-R1A activ | MsrA inh | PKA-R2B activ | Mot1 SUMO dose
Cc1cc(C)n(CCNC(=O)[C@@H](Cc2ccccc2)NC(=O)[C@H]2O[C@@H](n3ccc(=O)[nH]c3=O)[C@H](O)[C@@H]2O)n1 | / | / | / | 1 | / | /
Cc1ccc(S(=O)(=O)n2cccc2C)cc1 | 0 | 688* | / | -1 | / | 0
C/C(=N\NC(=O)c1cc([N+](=O)[O-])cc([N+](=O)[O-])c1)c1ccco1 | 1 | 5 | 6 | 2 | 5 | /
Cc1cc(C)c(S(=O)(=O)NCC(c2cccnc2)N2CCN(Cc3ccccc3)CC2)c(C)c1 (stereo unspecified) | -1 | 524* | -14 | 1 | 0 | 0
N#Cc1ccc(C23CC4(C2)[C@H](CN(Cc2ccc(C(F)(F)F)cc2)[C@@H]4c2ccccc2)C3c2ccccc2)cc1 (stereo partly specified) | 1 | -15 | 6 | 1 | 4 | /
O=C(c1ccncc1)N(Cc1ccccc1)Cc1nc2ccccc2c(=O)[nH]1 | -1 | 414* | 0 | -1 | -13 | 0
O=C(N1CCOCC1)C1(S(=O)(=O)c2ccccc2)CC=CC1 | -3 | 639* | 2 | 0 | -9 | 0
Cc1[nH]c2ccccc2c1CC(=O)Nc1ccc(N(C)c2cccnc2)c(-c2ccc(F)c(F)c2)c1 | / | / | / | 1 | / | /
Cc1cc(C(=O)OCC(=O)N2CCN(C(=O)c3ccco3)CC2)c(C)n1-c1ccc(F)cc1 | -1 | 7 | -11 | 0 | 2 | /
COc1ccc(C(=O)OCC(=O)c2ccccc2)cc1S(=O)(=O)N1CCOCC1 | -7 | + | 13 | 0 | 8 | 0
O=C(c1ccco1)N1CCN(CC(=O)N2c3ccccc3CCc3ccccc32)CC1 | -3 | 368* | -8 | 2 | -9 | 0
CC1(C)Cc2nc3sc4c(OCc5ccccc5)ncnc4c3cc2CO1 | 0 | + | -5 | -1 | -15 | 1
COC(=O)C1=C(C)N(C)C(=NCc2cc(OC)c(OC)c(OC)c2)NC1c1cccc(Cl)c1 (stereo unspecified) | / | / | / | -1 | / | /
CC(=C/c1ccccc1)/C=N/Nc1nc(N2CCOCC2)nc(N2CCOCC2)n1 | -1 | 17 | -8 | 2 | 3 | /
O=C1N=C(N2CCN(c3ccccc3)CC2)SC1Cc1ccccc1 (stereo unspecified) | -4 | 530* | 4 | 0 | 5 | 0
Cc1ccc(C2C(C(=O)c3cccs3)=C(O)C(=O)N2c2ccc(S(N)(=O)=O)cc2)cc1 (stereo unspecified) | -3 | 932* | -15 | 2 | -5 | 0
COc1cc(C(=O)N/N=C/c2ccccn2)cc(OC)c1OC | -2 | 935* | -2 | -1 | -1 | 0
O=C(CSc1nnc(-c2cccs2)n1-c1ccccc1)c1ccc2c(c1)OCCO2 | 1 | + | -5 | 0 | -2 | 0
COc1ccc(C(C)=O)cc1CN(c1ccccc1OC)S(=O)(=O)c1cccs1 | -1 | 370* | 0 | 0 | 3 | 0
CCc1cc(/C(Cc2ccccn2)=N\O)c(O)cc1O | -13 | 486* | 6 | 1 | 3 | 0
O=C1CN(C(=O)COC(=O)c2cccc(S(=O)(=O)NCc3ccccc3)c2)c2ccccc2N1 | -2 | 554* | -8 | 1 | -11 | 1
O=C(N/N=C/c1cccc([N+](=O)[O-])c1)C1COc2ccccc2O1 (stereo unspecified) | -1 | 678* | -2 | 1 | -3 | 0
COC(=O)c1ccc(N2C(=O)CC(NCc3ccccc3)C2=O)cc1 (stereo unspecified) | -10 | + | -2 | -1 | -4 | 1
COc1ccc(Cc2c(-c3ccc(F)cc3)nc3c(C)cc(Br)cn23)c(C)c1 | -4 | / | / | 0 | / | /
Cc1ccccc1-c1ccc2c(c1)[C@@H]1C[C@H]3[C@@H](CN1CC2)[C@H](C)OC(C1CCCCC1)N3C (stereo partly specified) | / | / | / | -1 | / | /
SMILES | bovine MsrA act | SUMO Mot1 rescue | PKA-R1A activ | MsrA inh | PKA-R2B activ | Mot1 SUMO dose
COC(=O)C1=C(C)N(Cc2cccc(C(F)(F)F)c2)C(=NCc2ccc3c(c2)OCO3)NC1c1ccc(F)cc1 (stereo unspecified) | / | / | / | -1 | / | /
Clc1ccc(SCCOCCN2CCc3ccccc3C2)cc1 | 0 | 270* | 0 | 3 | 8 | /
CC(C)CNC(=O)c1cccc2c(-c3cccc(C(N)=O)c3)coc12 | -2 | / | / | 0 | / | /
O=C1CCC(C(=O)N2CCN(c3ccccc3)CC2)CN1CC1CCCCC1 (stereo unspecified) | -4 | 532* | 2 | 0 | 2 | 0
CCc1noc2cc(-c3ccccc3)n(C)c(=O)c12 | / | / | / | -1 | / | /
CC1=C(c2ccccc2)C(=O)C(C)(C)CC1=O | / | / | / | -1 | / | /
COc1ccc(N2CCN(C(=O)CNC(=O)Cc3ccc(Cl)cc3)CC2)cc1 | -2 | 410* | -1 | -1 | 3 | 0
CC1CCC(C(C)C)C(OC(=O)COC(=O)c2cccn2C)C1 (stereo unspecified) | -2 | 377* | 6 | 0 | -5 | 0
COC(=O)/C=C1\OC(C2CC2)c2ccccc21 (stereo unspecified) | / | / | / | 0 | / | /
C=CCN=C1NC(CCc2ccccc2)C(C(=O)OC)=C(C)N1Cc1ccccc1C(F)(F)F (stereo unspecified) | / | / | / | -2 | / | /
COC(=O)CCC(=O)OC1(C)C(=O)C=C2C=C(C3CC3)N(Cc3ccc4c(c3)OCO4)C=C2C1=O (stereo unspecified) | -3 | 881* | -6 | 2 | -4 | 0
COc1ccccc1-n1c(SCC(=O)O)nc2c(sc(=S)n2-c2ccc(C)c(C)c2)c1=O | -4 | 56 | 3 | 2 | -15 | /
Cc1ccc(C)c(NC(NC(=O)c2ccccn2)C(Cl)(Cl)Cl)c1 (stereo unspecified) | -15 | 982* | 8 | -1 | 7 | 0
O=c1cnc2cc([N+](=O)[O-])ccc2[nH]1 | -5 | 848* | 3 | 3 | -13 | 0
Cc1cccc(Nc2n[nH]c(=S)s2)c1C | 7 | 2 | 2 | -1 | -2 | /
c1ccc(Cc2cnc(N3CCN(Cc4ccc5c(c4)OCCO5)CC3)nc2)cc1 | / | / | / | 0 | / | /
CCCCCc1ccc(S(=O)(=O)NCCc2ccncc2)cc1 | 0 | 63 | -4 | -1 | -3 | /
COC(=O)[C@]12C[C@H](CC(=O)NCc3cccc(C(F)(F)F)c3)C(=O)N(Cc3ccccc3)C1=C[C@H](C(C)(C)C)O[C@@H]2C | / | / | / | 0 | / | /
COc1ccc(/C=N/NC(=O)c2c(C)nc3ccccn23)cc1[N+](=O)[O-] | -3 | 569* | -5 | 2 | -2 | 0
CCOc1ccc(C(=O)Nc2ccc(CN3CCOCC3)cc2)cc1Br | -6 | 365* | -1 | 0 | -7 | 0[21 µM]
CC(=O)Nc1ccc(NC(=O)C2CC(=O)N(C(C)C)C2)cc1 (stereo unspecified) | -1 | -20 | 2 | 0 | 1 | /
COC(=O)[C@]1(CC(C)C)NC=C(C(=O)c2ccccc2)[C@@H]1c1cccc(C(F)(F)F)c1 | / | / | / | 0 | / | /
